High-throughput results from PubChem BioAssay.
The full list was thinned out, with hits kept by preference.
Dicer processing: human Dicer pre-microRNA cleavage inhibition; AID 1347074; z-score at 25 µM; 6% of 47,000 active; cat-ELCCA pre-miR-21 Dicer processing, chemiluminescence; hits give high values; in the data active = z-score above about 3, passing the limit was not always enough;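 also: higher signal means more uncleaved substrate so more Dicer inhibition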
Each line names hits and unclear results; the compound was inactive in the other large screens.

Oc1ccc(N2Cc3ccccc3C2)cc1	none
COc1ccc(C2OC(=O)c3ccccc3S2)cc1Br (centres undefined)	none
Oc1ccccc1/C=N/NC(=S)NCCc1ccccc1	none
Cc1cc(Oc2ccc(C(F)(F)F)cc2[N+](=O)[O-])c2cccc(Cl)c2n1	none
COc1ccc(OC(=O)Nc2ccc(Cc3ccc(NC(=O)Oc4ccc(OC)cc4)cc3)cc2)cc1	none
N#C/C(=N\OC(=O)c1ccc(C(F)(F)F)cc1)S(=O)(=O)c1cccs1	Dicer processing 5.5
O=C(O)c1cc([N+](=O)[O-])ccc1Sc1ccc([N+](=O)[O-])cc1C(=O)O	none
CCn1c(C)nc2cc(S(=O)(=O)N3CCOCC3)ccc21	none
Cc1cc2nc(Nc3nc4ccccc4c(=O)[nH]3)nc(C)c2cc1C	none
CCOC(=O)c1ccc(NC(=S)N/N=C/c2ccccc2Cl)cc1	none
COc1ccccc1C1Nc2ccccc2-c2cc(C)nn21 (centres undefined)	none
O=C1CC(c2ccco2)CC2=C1C(c1ccc(Cl)cc1)N(C(=O)c1ccccc1)c1ccccc1N2 (centres undefined)	none
COCCNC(=O)c1cc2sc3ccccc3c2s1	Dicer processing 3.9
CC1CC(=O)c2cn3nc(-c4ccncc4)nc3nc2C1 (centres undefined)	none
O=C(O)COCC(=O)Nc1nnc(C2CC2)s1	none
Cc1nn2c(c1-c1ccccc1)N=C(c1ccco1)CC2c1ccco1 (centres undefined)	Dicer processing 3.3
O=C(NC(=O)c1ccccc1Cl)c1ccccc1O	none
O=C1c2ccccc2-c2cccc(C(=O)N3CCCCC3)c21	none
O=C(Nc1ccc(F)cc1)Nc1nc(-c2ccc(F)c(F)c2)cs1	Dicer processing 3.04
CC1=C(C(=O)OCC2CCCO2)C(c2cccc(Cl)c2)C2=C(CC(C)(C)CC2=O)N1 (centres undefined)	none
CSc1nc(C)nc(Nc2cccc(C(F)(F)F)c2)c1C#N	none
COC(=O)c1sc(-c2ccc(Cl)cc2)cc1NC(=O)c1cc(C)nn1C	none
COc1ccc(-c2nnc(SCc3cccc4ccccc34)o2)cc1	none
OC(CN1CCCCCC1)Cn1c2ccccc2c2ccccc21 (centres undefined)	none
COC(=O)C1=C(C)N=C2SCCC(=O)N2C1c1ccc(C)cc1 (centres undefined)	none
COc1cc(CCC(C)NC(=O)c2ccc(Cl)cc2)ccc1OC(=O)c1ccc(Cl)cc1 (centres undefined)	none
Oc1ccccc1C1=NN2C(C1)c1ccccc1OC2c1cccs1 (centres undefined)	none
CNc1nc(SCC(=O)c2ccccc2)nc2sc3c(c12)CCCC3	none
Cc1ccn2c(-c3csc(Nc4ccc(O)cc4)n3)c(C)nc2c1	Dicer processing 7.1
Cn1ccnc1S(=O)(=O)/C(C#N)=C/c1ccccc1Cl	none
CCOc1ccc(C2C(C(=O)OCCOC)=C(C)NC3=C2C(=O)CCC3)cc1OC (centres undefined)	none
C=CCOC(=O)C1=C(C)N=C2SCCC(=O)N2C1c1ccc(C(=O)OC)cc1 (centres undefined)	none
NC(=O)C1CCN(C(=O)C2CC(c3ccccc3Cl)=NO2)CC1 (centres undefined)	none
CC(C)C[C@H](NC(=O)OCC1c2ccccc2-c2ccccc21)C(=O)O	Dicer processing 4.6
Cc1c(CC(=O)N(C)C)sc2ccccc12	none
Cc1occc1-c1nnc(SCCC(=O)O)o1	none
CCCOc1ccc(C2c3c(oc4ccccc4c3=O)C(=O)N2c2nnc(C)s2)cc1OCC (centres undefined)	none
Cc1ccc(C)n1-c1ccc(Cl)cc1C(=O)O	Dicer processing 12
CC1=C2CCC(C)CC23C2C(=O)N(Cc4ccc(Cl)cc4)C(=O)C2C1C1C(=O)N(Cc2ccc(Cl)cc2)C(=O)C13 (centres undefined)	none
COc1ccc(C2Nc3c(C)cc(C)cc3-c3cc(C)nn32)c(OC)c1 (centres undefined)	Dicer processing 3.6
COC(=O)C1=C(C)N=c2s/c(=C/c3ccc4c(c3)OCO4)c(=O)n2C1c1ccccc1 (centres undefined)	none
CN(C(=O)Cn1c(-c2nonc2N)nc2ccccc21)c1ccccc1	Dicer processing 4.1
COc1cc(C2Oc3ccccc3C3CC(c4ccccc4)=NN32)ccc1OC(C)=O (centres undefined)	Dicer processing 4.5
Cc1ccccc1NC1=NS(=O)(=O)c2ccccc21	none
CCOC(=O)C(Sc1ncnc2c1sc1nc(C)cc(C)c12)C(C)=O (centres undefined)	none
NN=C1c2cc([N+](=O)[O-])ccc2-c2ccc([N+](=O)[O-])cc21	none
COc1ccc(-c2nc3cc(N)ccc3o2)cc1OC	none
Cc1nn(-c2ccccc2)c2c1C(=O)C(Br)C(c1ccccc1)C2 (centres undefined)	none
COC(=O)c1c(C)nn(C(C)=O)c1COc1ccccc1	none
NCCc1nnc(SCc2ccccc2Cl)o1	none
O=[N+]([O-])C1=Cc2cc(Cl)cc(Cl)c2OC1c1ccc(F)cc1 (centres undefined)	Dicer processing 5.2
CCOCCOC(=O)C1=C(C)NC2=C(C(=O)CC(C)(C)C2)C1c1ccc(OC)c(OC)c1 (centres undefined)	none
Cn1nccc1NC(=O)c1ccc(F)cc1	none
CCOc1ccccc1C1C(C#N)=C2N=C(N)c3ccccc3N2C2=C1C(=O)CCC2 (centres undefined)	none
